Experimental findings from PubChem BioAssay are described below.

Each structure is given as a SMILES string.

The assay relates to glycogen synthase kinase-3 (GSK3A per assay name; protocol says GSK3B). Nature of the assay: GSK3 binders on small-molecule microarrays, primary screen, biochemical, small-molecule microarray, 635 nm fluorescence, GSK3A (AID 1103). Also: the record names both GSK3A and GSK3B. The note with it: small-molecule microarray binding, fluorescence 635 nm; higher = more signal.
The compound `COC(=O)[C@@]1(Cc2ccccc2)[C@H]2c3cc(C(=O)N4CCCC4)n(Cc4ccccc4)c3C[C@H]2CN1C(=O)c1ccccc1` registered a composite z-score of 0.882.
To `CC(C)C[C@@H]1NC(=O)[C@@]23C(=O)N[C@@H](Cc4ccccc4)C2[C@H](C)[C@@]2(C)O[C@H]2C3/C=C/C/C=C\CNC(=O)[C@@H]2CCCN2C1=O` (stereo partly drawn) belongs -0.623; to `COC(=O)[C@@]1(Cc2ccc(OC)cc2)[C@H]2c3cc(C(=O)N4CCCC4)n(CCF)c3C[C@H]2CN1C(=O)c1ccccc1`, 0.383; to `C=C(/C(=C/C[C@@H](OC(=O)c1ccncc1)c1cccc(OCCO)c1)c1cc(C(=O)OC)ccc1OC)C(C)C`, 0.366.
With `O=C(CS)NCCCCCNC(=O)[C@@H]1C[C@@H]2C(=O)N3CCC[C@H]3C(=O)N2[C@@H]1c1ccc(O)cc1` the figure was 1.14; with `COc1cccc(C)c1NC(=O)O[C@H]1[C@H](OC(=O)Nc2ccccc2)[C@H](OC(=O)Nc2ccccc2)[C@@H](OC)O[C@@H]1CO`, 0.0861.
With `COc1ccc(C#Cc2ccc3c(c2)[C@]2(C(=O)N3)[C@H](C(=O)O)[C@H]3C(=O)O[C@H](c4ccccc4)[C@H](c4ccccc4)N3[C@@H]2c2ccc(OCCO)cc2)cc1` the figure was 0.984; with `COc1cc2c(cc1OC)CN(C(=O)[C@@H]1[C@H]3C(=O)O[C@H](c4ccccc4)[C@H](c4ccccc4)N3[C@H](c3ccc(O)cc3)[C@@]13C(=O)Nc1ccc(C#CCNC(N)=O)cc13)CC2`, -0.566.
Take `COc1ccc([Si](C)(C)[C@@H]2[C@@H](CCO)O[C@]3(C(=O)N(Cc4cccc(N5C(=O)COc6ccccc65)c4)c4ccccc43)[C@H]2C)cc1`: the composite z-score was -0.233.
With `Cc1ccc(-c2cccc(=O)o2)cc1` the figure was -0.39; with `COC(=O)c1ccc(OC)c(/C=C\CC(CCc2ccccc2)OC(C)=O)c1` (stereo not drawn), -0.0629.
To `C=C(C(=O)CC[C@H](OC(=O)c1cccnc1)c1ccc(OCCO)cc1)C(C)C` belongs -0.0404; to `CCCC=C(CCC)[C@@H](NS(=O)(=O)c1cccc2cccnc12)c1ccc(C(=O)OC)cc1`, 0.0656.
With `CC(C)CCC[C@@H](C)[C@H]1CC[C@@]2(C)C3=C(CC[C@]12C)[C@@]1(C)CC[C@H](OC(=O)c2ccc(N)cc2)C(C)(C)C1CC3` (stereo partly drawn) the figure was 0.833.
Consider `C[C@H]1ON(c2ccccc2)[C@@H](c2ccccc2)[C@@H]1C(=O)N1C(=O)OC[C@@H]1c1ccccc1`, for which the composite z-score worked out at 0.363.
In the case of `Cc1ccc(S[C@]2(C(=O)O)CC(=O)N(Cc3ccccc3C(F)(F)F)[C@@H]2c2ccc(CO)cc2)cc1`, the composite z-score is -0.926.
With `C=CCN1C(=O)[C@@]2(O[C@@H](CCO)[C@H]([Si](C)(C)c3ccc(OC)cc3)[C@H]2C)c2cc(NC(=O)[C@H](C)O)ccc21` the figure was 1.3.
With `CN1C(=O)C2C=CC(C(O)COCc3ccccc3)N(Nc3ccccc3)C2C1=O` (stereo not drawn) the figure was 0.453; with `C=CCC(OC(C)=O)[C@@H]1[C@@H](N(Cc2cc3ccccc3o2)C(=O)Cc2ccc(OC)cc2)c2cc(OCCCO)ccc2N1C(=O)c1ccc(-c2ccccc2)cc1` (stereo partly drawn), -0.158.
As for `CC1CC/C=C\[C@H]2OC34C=CCN(c5ccc(Cl)cc5)C(=O)[C@H]3N(C(CO)C(C)C)C(=O)[C@]4(C)C2C(=O)O1` (stereo partly drawn), the composite z-score was -0.364.
To `COCCOC(=O)N1C(=O)[C@@]2(c3cc(C#CC4(O)CCCCCC4)ccc31)[C@H](C(=O)N1CCc3cc(OC)c(OC)cc3C1)[C@H]1C(=O)O[C@H](c3ccccc3)[C@H](c3ccccc3)N1[C@@H]2c1ccccc1OCCO` belongs 1.3; to `CC(C)C(CO)N1C(=O)[C@@H]2[C@H]3C(=O)OCC=C[C@H]3OC23C=CCN(Cn2nnc4ccccc42)C(=O)[C@@H]13` (stereo partly drawn), -1.05.
With `O=C1C2C=CC(C(O)c3ccc(Br)cc3)N(Nc3ccccc3)C2C(=O)N1c1ccccc1` (stereo not drawn) the figure was 0.435.
With `CN(C)CCCCNC(=O)[C@H]1C[C@H]2C(=O)N[C@@H](CCCC[N+](C)(C)C)C(=O)N2[C@H]1c1cccc(OCCO)c1` the figure was 0.571.
`O=C1C2C=CC(C(O)c3ccccn3)N(Nc3ccccc3)C2C(=O)N1c1ccccc1` (stereo not drawn): the composite z-score was -0.326.
With `COC(=O)[C@@]1(Cc2ccc(OC)cc2)[C@H]2c3cc(C(=O)N(C)C)n(CCF)c3C[C@H]2CN1C(=O)c1ccccc1` the figure was 1.14.
For `COC(=O)[C@@]1(Cc2ccccc2N=[N+]=[N-])N=C(c2ccc(OCCCO)cc2)O[C@H]1c1ccccc1`, the composite z-score was -0.253.
Take `C=CCC(OC(C)=O)[C@@H]1[C@@H](N(Cc2cccc3ccccc23)C(=O)c2ccc(C)cc2)c2cc(OCCCO)ccc2N1C(=O)c1ccc2ccccc2c1` (stereo partly drawn): the composite z-score came to 0.0882.
